Compound activity as filed in PubChem.
FEN1 inh: human FEN1 inhibition | P39748 | Recombinant FEN1 flap cleavage, fluorescence, 15 min | Potency, µM (highest dose often 114 µM), for the others: at the highest dose activity change, negative = inhibition, most hits filed as inhibitors | actives 0.35% (n = 390,000); note: potency is the fitted concentration of half-maximal effect; % is set by controls: 0 for no effect and ±100 for the full control effect; nearly all actives have a fitted effect of over 65% in size
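Concentration–response screening of FEN1 (10 nM): 15 min compound preincubation at room temperature, reaction started with 50 nM substrate and read at 0 and 15 min. Corrected, normalized data were fitted by a four-parameter Hill equation.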
VDR inh: inhibitors of human vitamin D receptor. Potency, µM, without a hit: max response, negative = inhibition, hits mostly inhibitors. AID 504847. P11473. actives 0.93% (n = 400,000). VDR-SRC2-3 peptide fluorescence polarization, 2 h; note: potency is the fitted concentration of half-maximal effect; % is set by controls: 0 for no effect and ±100 for the full control effect
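Measured by FP: displacement of SRC2-3 coactivator peptide from VDR by library compounds, following a two-hour ambient incubation.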
TCR act: activates T cell receptor signaling. primary human leukocytes, anti-CD3, IL-2 HTRF, 48 h. Potency, µM (series often up to 9.22 µM), inactives show at the top dose activation of IL-2 secretion, actives largely listed as activators. 330,000 tested, under 10 active. AID 504894; note: % of control where 0% means no effect
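Using a-CD3 beads without co-stimulation, primary human leukocytes were exposed to compounds for 48 hr. An HTRF IL-2 kit measured the cytokine, with europium-to-d2 energy transfer producing emission at 665nm upon 320nm excitation.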
PI5P4Ka inh: PI5P4K alpha (human) kinase inhibition | actives 1.2% (n = 330,000) | PI5P4Kalpha enzyme, ADP-Glo luminescence, 60 min; hits give low values | max response, %; active = max response of -50% or lower; inconclusive = between -30% and -50%; inactive = -30% or higher; note: value at the top dose of about 77 µM; % is set by controls: 0 for no effect and ±100 for the full control effect
Target sequence (P48426 whole entry, looked up): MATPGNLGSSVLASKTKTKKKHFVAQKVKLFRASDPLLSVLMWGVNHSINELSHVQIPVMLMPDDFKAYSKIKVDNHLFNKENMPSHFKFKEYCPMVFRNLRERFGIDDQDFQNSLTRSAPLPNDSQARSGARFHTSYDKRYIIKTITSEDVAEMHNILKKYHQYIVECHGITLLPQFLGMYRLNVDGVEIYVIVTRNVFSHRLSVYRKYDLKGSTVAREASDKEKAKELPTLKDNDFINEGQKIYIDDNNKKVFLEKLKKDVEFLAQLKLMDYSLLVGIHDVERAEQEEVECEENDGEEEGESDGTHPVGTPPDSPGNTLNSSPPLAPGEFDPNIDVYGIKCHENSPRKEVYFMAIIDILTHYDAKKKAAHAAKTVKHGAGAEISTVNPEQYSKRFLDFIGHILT
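Quantitative HTS of the MLSMR library against PI5P4Kalpha with substrate. ATP added last at 5 microM final; room temperature, 60 minutes. Remaining ATP depleted, ADP converted and read as luminescence.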
PLK1 PBD inh: blocks phosphopeptide binding to human PLK1 polo-box domain; AID 720504; P53350; Plk1 PBD binding of FITC phosphopeptide, fluorescence polarization; actives 2.8% (n = 360,000); Potency, µM, inactives show max response, negative = inhibition, usual class: inhibitors; note: potency is the fitted concentration of half-maximal effect; series mostly up to about 57 µM; % is set by controls: 0 for no effect and ±100 for the full control effect; nearly all actives have a fitted effect of over 65% in size
WRN inhibitor: WRN helicase (human) inhibition; WRN helicase unwinding, fluorescent forked duplex, kinetic; Potency, µM (top dose mostly 114 µM), without a hit: at the top dose activity change, negative = inhibition, hits mostly inhibitors; actives 0.46% (n = 360,000); Q14191; note: potency is the fitted concentration of half-maximal effect; % is set by controls: 0 for no effect and ±100 for the full control effect; nearly all actives have a fitted effect of over 55% in size
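WRN at 20 nM final was preincubated with compound for 15 min at room temperature; reaction started with 100 nM forked duplex oligonucleotide carrying fluorophore and quencher plus 2 mM ATP (final). Unwinding followed kinetically by red fluorescence (ex 525/em 598 nm).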
The depositor's hits bear a star; u = inconclusive; x = not tested or not shown; ! = not active in a repeat; [ ] = another dose, or the depositor's remark. In the library only some 3.7% were active in any assay of this set; here they are far more common. Unless noted, calls come from the whole dose curve; as a rule, active = well fitted curve in the direction sought with a large enough effect; inconclusive = small, poorly fitted or top-dose-only effect, or another doubt; inactive = no such curve, though single readings can be large; an effect the other way counts as inactive or inconclusive.

SMILES	FEN1 inh	VDR inh	TCR act	PI5P4Ka inh	PLK1 PBD inh	WRN inhibitor
Cc1ccccc1NC(=O)NC1(C(=O)N2CCOCC2)CCCCC1	1%	0%	2%	-1	4%	0%
Cc1ccc(NC(=O)c2cc(NC(=O)c3ccco3)ccc2N2CCOCC2)cc1	-12%	0%	x	-5	-4%	2%
CC1=NN(c2ccccc2)C(=O)/C1=C/c1c(O)n(-c2ccc(F)c(Cl)c2)[nH]c1=O	u	-19%	-3%	u	27µM*	u
Cc1ccc(NC2CCCN(C(=O)c3ccc(F)cc3)C2)cc1C (centres undefined)	-13%	u	-3%	-13	6.7µM*	-9%
Cc1cccc(NC(=O)CCc2c(C)nn(-c3ccc(N4CCOCC4)nn3)c2C)c1	-16%	-12%	4%	1	-5%	2%
CSc1ccc(C(=S)N2CCN(C)CC2)cc1	-1%	-54%	0%	x	30µM*	6%
COc1ccc2[nH]c(C)cc2c1	0%	x	x	x	x	x
CCOC(=O)C1=C(N)OC2=C(C(=O)CC(C)(C)C2)C1c1ccoc1 (centres undefined)	9%	-1%	0%	-17	21µM*	-1%
CC(C)Cn1c(=S)[nH]c2cc(C(=O)O)ccc2c1=O	7%	5%	9%	-59*	-10%	1%
CC(C)CCNC(=O)NC(=O)COC(=O)/C=C/c1cc(Br)ccc1F	3%	u	1%	-62*	15µM*	u
O=C(O)c1ccccc1N(c1ccccc1)c1ccccc1	2%	35µM*	0%	6	-25%	-4%
Cn1cccc1Cc1nnc(SCC(=O)Nc2ccc(F)cc2)n1-c1ccc(F)cc1	-20%	u	3%[46.1 µM]	-5	24µM*	0%
Nc1ccccc1C#Cc1ccc([N+](=O)[O-])cc1	1%	-11%	-8%	10	-8%	-5%
O=S(=O)(c1ccc2ncccc2c1)N1CCN(c2nc(-c3cccs3)nc3ccccc23)CC1	-11%	-8%	x	x	x	x
Cc1cc2cc3c(cc2nc1SCc1ccc(C(=O)O)cc1)OCCO3	2%	-18%	2%[46.1 µM]	-5	30µM*	-18%
CCOc1cc(CNC(=O)c2ccc3c(c2)N(C)C(=O)C2CCCCN32)cc(OCC)c1OCC (centres undefined)	4%	10%	x	x	x	x
CCC1CCCCN1C(=O)CSc1n[nH]c(-c2ccccc2)n1 (centres undefined)	11%	8%	x	x	x	x
Cc1ccc(-c2nc3ncccc3o2)cc1NC(=O)c1ccc([N+](=O)[O-])o1	-21%	5%	5%	1	-18%	4%
CC(Nc1nc(=S)nc(Nc2ccc(F)cc2)[nH]1)c1ccccc1 (centres undefined)	3%	u	5%	-8	13µM*	11%
Cc1ccc(CNC(=O)C(=O)NCC(c2cccs2)S(=O)(=O)c2ccc(C)cc2)cc1 (centres undefined)	16%	-3%	x	x	x	x
Cc1[nH][nH]c(=O)c1[C@@H](c1ccccc1[N+](=O)[O-])C(C#N)C#N	8%	u	-9%	-15	24µM*	-7%
CN(Cc1ccco1)c1ccnc(-c2ccccc2C(F)(F)F)n1	x	45µM*	x	x	x	x
CCSc1nnc(NC(=O)C2Cc3ccccc3CN2C(=O)c2ccco2)s1 (centres undefined)	-11%	-13%	2%	-52*	u	u
Cc1cc(C)n(-c2nc3sc4c(c3c3nnc(SCC(N)=O)n23)CC(C)(C)OC4)n1	7%	10%	8%	3	-1%	-8%
CN1C(=O)c2ccccc2Sc2ccc(NC(=O)NCc3cccc(Cl)c3)cc21	12%	16%	x	x	x	x
SMILES	FEN1 inh	VDR inh	TCR act	PI5P4Ka inh	PLK1 PBD inh	WRN inhibitor
CSc1ccc(CC2C(=O)Nc3ccccc32)cc1 (centres undefined)	-11%	5%	x	x	x	x
COc1ccc(C(=O)N2CCN(c3cccc(Cl)c3)CC2)cc1	4%	-18%	2%[46.1 µM]	-3	-7%	4%
Cc1c(Cl)c([N+](=O)[O-])nn1CC(=O)NC1CCCCC1	0%	3%	8%	-5	-9%	2%
Oc1ccc(NCc2ccc(OCc3ccccc3)cc2)cc1	u	89µM*	3%	-21	-9%	-5%[11.6 µM]
COc1ccc(/C=c2\[nH]c(=O)/c(=C/c3ccc(OC)cc3)[nH]c2=O)cc1	10%	x	x	x	x	x
Cc1cccc(C)c1-n1nnnc1C1(Nc2ccccc2)CCCCC1	3%	0%	-3%	0	-4%	-10%
C[N+]1(CC(=O)c2ccc3c(c2)CCCC3)CCOCC1	-21%	x	x	x	x	x
CCOc1ccc(CCNC(=O)C2Cc3ccccc3N2C(=O)CC)cc1 (centres undefined)	0%	8%	x	x	x	x
Cc1ccccc1-c1cn(-c2ccccc2)c(=S)[nH]1	-13%	-8%	1%	-28	-8%	u
CC(C)N1CSC(=S)N(Cc2ccccc2)C1	-3%	79µM*	-1%	3	u	-14%
CC(C)NS(=O)(=O)c1ccc(OCC(=O)Nc2ccc(F)cc2)cc1	13%	2%	-4%	3	24µM*	3%[57.1 µM]
O=[N+]([O-])c1ccc(NN=Cc2cccc3ccccc23)cc1	-12%	1%	8%	4	1%	-5%
O=c1oc2c(O)c(O)cc3c(=O)oc4c(O)c(O)cc1c4c23	1.6µM*	40µM*!	-6%	-100*	8.4µM*	x
O=C(Cn1c(=O)c2cccn2c2ccc(F)cc21)N1CCN(c2ccccc2F)CC1	-11%	-2%	x	x	x	x
Cc1cc(C)n2c(SCC(=O)N(CCC#N)c3ccc4c(c3)OCCO4)nnc2n1	x	x	x	-61*	u	-7%[11.6 µM]
S=C(Nc1ccc2cn[nH]c2c1)Nc1ccccc1Cl	9%	u	1%[46.1 µM]	3	-22%	-5%
O=C(O)c1ccccc1NC(=O)N1c2ccccc2Sc2ccccc21	-24%	u	x	x	x	x
O=[N+]([O-])c1cccnc1Oc1ccccc1F	7%	-11%	-1%	1	3%	-5%
Cc1ccc(-c2ccnc(=S)[nH]2)cc1	2%	-20%	1%	x	u	-24%
Cc1ccc(S(=O)(=O)Nc2ccnc3ccccc23)cc1	-6%	u	-4%	-11	27µM*	-8%
CCC1=NC(c2ccc(OC)cc2)N(O)C1(C)C (centres undefined)	7%	8%	-5%	3	-1%	5%
COc1cc(C(=S)N2CCCC2)cc(OC)c1OS(=O)(=O)c1ccc(NC(C)=O)cc1	0%	u	-1%[46.1 µM]	-26	12µM*	-36%[57.1 µM]
COCCCNC1=C(C#N)C(=O)NC(c2cccc([N+](=O)[O-])c2)S1 (centres undefined)	x	x	x	4	19µM*	-31%
CCCOc1ccc(C(=O)NNC(=S)NC(=O)c2cccs2)cc1	-5%	-21%	-1%	-11	30µM*	16%
CSc1ccc(CN2CCCN(C)CC2)cc1	-1%	-18%	3%	0	0%	9%
Cc1ccc(NC(=O)CSc2nnc(C)n3c2cc2sccc23)c(C)c1	-6%	7%	x	x	x	x
CC1=CC(=O)N(c2cccc3c(N4C(=O)C=C(C)C4=O)cccc23)C1=O	-4%	-11%	-8%	-63*	-29%	-1%
